Source: PubChem BioAssay (Tox21)
Results filed as inconclusive are left out. Calls of active or inactive are those of the source. Unless noted, the call rests on the fitted dose curve; in most records, active means well fitted curve in the direction sought with a large enough effect in the repeat runs; inconclusive means weak or mixed curves; inactive means no such curve, though single readings can be large; an effect the other way counts as inactive or inconclusive.

What was measured:
[1] = qHTS assay to identify small molecule antagonists of the peroxisome proliferator-activated receptor delta (PPARd) signaling pathway - cell viability counter screen (AID 743213); further: nearly all actives have a fitted effect of over 50% in size
In short: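 HEK293H cells with the PPARd UAS-bla reporter, co-treated 17 h at 37 C with compounds and L165041 (300 nM final), were lysed with CellTiter-Glo. Luminescence indicated viable cell content.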

[2] = qHTS assay to identify small molecule antagonists of the farnesoid-X-receptor (FXR) signaling pathway - cell viability counter screen (AID 743221; active means well fitted cell-killing curve with a large enough effect in the repeat runs, not every such curve was filed as active; further: nearly all actives have a fitted effect of over 50% in size)
In short: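 FXR-UAS-bla HEK 293T cells were treated with test compounds plus chenodeoxycholic acid (50 uM final) for 16 h at 37 C. Cell viability in the same wells was then read as CellTiter-Glo luminescence after 30 min at room temperature.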

[3] = target: Vitamin D3 receptor (Homo sapiens) (UniProt P11473); assay: qHTS assay to identify small molecule agonists of the vitamin D receptor (VDR) signaling pathway (AID 743222; calls by dose curve)
Sequence of Vitamin D3 receptor (Homo sapiens) (P11473 whole entry, looked up): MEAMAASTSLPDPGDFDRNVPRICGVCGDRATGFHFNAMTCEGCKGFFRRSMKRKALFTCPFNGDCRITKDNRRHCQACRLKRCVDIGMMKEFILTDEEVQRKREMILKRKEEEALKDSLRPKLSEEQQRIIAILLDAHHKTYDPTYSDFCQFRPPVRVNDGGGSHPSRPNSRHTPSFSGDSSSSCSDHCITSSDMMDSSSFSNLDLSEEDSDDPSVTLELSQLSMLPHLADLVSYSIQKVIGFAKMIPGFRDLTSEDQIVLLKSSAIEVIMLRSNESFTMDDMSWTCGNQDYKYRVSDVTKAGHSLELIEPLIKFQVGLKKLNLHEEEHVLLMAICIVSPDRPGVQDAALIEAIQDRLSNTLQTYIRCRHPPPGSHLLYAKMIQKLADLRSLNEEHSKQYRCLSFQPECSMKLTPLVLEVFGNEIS
In short: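 Following 4 h attachment at 37C, VDR-bla cells (2,000 per well) received DMSO-dissolved compounds or controls. After 16 h incubation, LiveBLAzer B/G FRET substrate was added and fluorescence read 2 h later at room temperature.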

[4] = target: Vitamin D3 receptor (Homo sapiens) (UniProt P11473); assay: qHTS assay to identify small molecule antagonists of the vitamin D receptor (VDR) signaling pathway (AID 743223; active means well fitted inhibition curve with a large enough effect in the signal ratio in the repeat runs, not every such curve was filed as active; the % refers to the signal ratio)
In short: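 VDR-bla cells were plated, incubated 4 h at 37C, then given compound and 1alpha,25-dihydroxyvitamin D3 (3 nM final). After 16 h at 37C, LiveBLAzer B/G FRET substrate was added for 2 h at room temperature and fluorescence read.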

[5] = qHTS assay to identify small molecule agonists of the vitamin D receptor (VDR) signaling pathway - cell viability counter screen (AID 743224); further: series mostly up to about 63 µM; nearly all actives have a fitted effect of over 50% in size
In short: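 In parallel with the bla FRET readout, cytotoxicity toward VDR-bla cells after 16 h compound exposure was assessed by CellTiter-Glo, with luminescence recorded after a 30 min room-temperature incubation.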

[6] = qHTS assay to identify small molecule antagonists of the vitamin D receptor (VDR) signaling pathway - cell viability counter screen (AID 743225); further: nearly all actives have a fitted effect of over 50% in size
In short: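 VDR-bla HEK 293T cells, 4 h pre-incubation at 37C, then compound plus 1-alpha,25-dihydroxyvitamin D3 (3 nM final) for 16 h. After the beta-lactamase FRET read, CellTiter-Glo was added to the same wells; luminescence after 30 min at room temperature.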

[7] = qHTS assay to identify small molecule agonists of the NFkB signaling pathway (AID 1159509; active means well fitted curve in the direction sought with a large enough effect in the signal ratio in the repeat runs, not every such curve was filed as active; the % refers to the signal ratio; further: series mostly up to about 61 µM)
In short: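 Pathway activation was measured in ME-180 cells stably expressing beta-lactamase under NF-kB response element control. Substrate cleavage was read as the 460/530 nm emission shift after 5 hr compound incubation.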

[8] = qHTS assay to identify small molecule agonists of the NFkB signaling pathway - cell viability counter screen (AID 1159515; calls by dose curve; further: series mostly up to about 61 µM; nearly all actives have a fitted effect of over 55% in size)
In short: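 Plate 2,000 NFkB-bla ME-180 cells/well; incubate overnight. Add compounds, 5 hr at 37 C. Add FRET substrate, 1.5 hr RT. Add CellTiter-Glo, 30 min RT; read luminescence.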

[9] = qHTS assay to identify small molecule agonists of the endoplasmic reticulum stress response signaling pathway (AID 1159516; active means well fitted activation curve with a large enough effect in the signal ratio in the repeat runs, not every such curve was filed as active; the % refers to the signal ratio)
In short: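 Beta-lactamase expression from the ER stress response element in HeLa reporter cells is quantified with the LiveBLAzer B/G FRET substrate, read at 405 nm excitation after 2 hr at room temperature, following 5 hr compound treatment at 37 C.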

[10] = qHTS assay to identify small molecule agonists of the endoplasmic reticulum stress response signaling pathway - cell viability counter screen (AID 1159517; calls by dose curve)
In short: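 Cpd-treated ESRE-bla HeLa (5 hr, 37 C) → LiveBLAzer 2 hr RT → CellTiter-Glo 30 min RT → luminescence.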

[11] = qHTS assay to identify small molecule antagonists of the retinoid-related orphan receptor gamma (ROR-gamma) signaling pathway - cell viability counter screen (AID 1159520); further: nearly all actives have a fitted effect of over 50% in size
In short: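 Tet-on ROR gamma CHO cells (1,000/well) were plated 4 hr, given compounds in DMSO for 2 hr at 37 C, then induced with 1 uM final doxycycline for 16 hr. Viability was read as ATP by CellTiter-Glo luminescence after 30 min.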

[12] = target: Nuclear receptor ROR-gamma (Homo sapiens) (UniProt P51449); assay: qHTS assay to identify small molecule antagonists of the retinoid-related orphan receptor gamma (ROR-gamma) signaling pathway (AID 1159521)
In short: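 Tet-on RORγ CHO cells carrying a ROR response element–luciferase reporter were pretreated with compounds for 2 h, then induced with 1 uM (final) doxycycline hyclate for 16 h at 37 C. Antagonism was read as decreased ONE-Glo luminescence.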

[13] = qHTS assay to identify small molecule agonists of the AP-1 signaling pathway - cell viability counter screen (AID 1159525; calls by dose curve; further: nearly all actives have a fitted effect of over 55% in size)
In short: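 Each titration point was normalised to DMSO and tetra n-octyl ammonium bromide controls. The read was Cell Titer Glo luminescence after 30 min at RT, following 5 h compound exposure of ME-180 AP-1-bla cells at 37 °C.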

[14] = qHTS assay to identify small molecule agonists of the AP-1 signaling pathway (AID 1159526; calls by dose curve)
[15] = target: Peroxisome proliferator-activated receptor delta (Homo sapiens) (UniProt Q03181); assay: qHTS assay to identify small molecule agonists of the peroxisome proliferator-activated receptor delta (PPARd) signaling pathway (AID 743212; calls by dose curve)
Sequence of Peroxisome proliferator-activated receptor delta (Homo sapiens) (Q03181 whole entry, looked up): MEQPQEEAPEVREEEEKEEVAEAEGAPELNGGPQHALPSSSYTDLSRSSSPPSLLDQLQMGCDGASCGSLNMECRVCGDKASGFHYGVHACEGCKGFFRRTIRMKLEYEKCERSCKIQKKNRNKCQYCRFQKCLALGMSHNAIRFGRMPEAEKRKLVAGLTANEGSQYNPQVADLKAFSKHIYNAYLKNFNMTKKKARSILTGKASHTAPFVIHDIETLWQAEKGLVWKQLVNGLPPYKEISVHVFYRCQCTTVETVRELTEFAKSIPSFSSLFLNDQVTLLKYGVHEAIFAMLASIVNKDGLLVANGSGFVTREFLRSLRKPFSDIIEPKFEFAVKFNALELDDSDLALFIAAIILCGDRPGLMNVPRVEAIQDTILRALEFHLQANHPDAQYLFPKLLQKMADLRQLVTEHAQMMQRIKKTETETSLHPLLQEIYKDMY
In short: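 Cells expressing a UAS-driven beta-lactamase reporter (PPARd-bla HEK293H) were given test compounds after a 5 h settle and kept at 37 C. Reporter activity was then measured as FRET fluorescence using LiveBLAzer B/G substrate.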

[16] = target: Peroxisome proliferator-activated receptor delta (Homo sapiens) (UniProt Q03181); assay: qHTS assay to identify small molecule antagonists of the peroxisome proliferator-activated receptor delta (PPARd) signaling pathway (AID 743215; active means well fitted inhibition curve with a large enough effect in the signal ratio in the repeat runs, not every such curve was filed as active; the % refers to the signal ratio;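 further: cells stimulated with agonist L165041 at 300 nM final during compound exposure; series mostly up to about 62 µM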)
In short: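 Fluorescence from cleaved LiveBLAzer B/G FRET substrate (2 h, room temperature) reports PPARd-driven beta-lactamase in HEK293H UAS-bla cells. Cells had been treated 17 h at 37 C with compound plus 300 nM final L165041.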

[17] = qHTS assay to identify small molecule agonists of the farnesoid-X-receptor (FXR) signaling pathway - cell viability counter screen (AID 743218); further: nearly all actives have a fitted effect of over 45% in size
In short: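 Readout: CellTiter-Glo luminescence, 30 min RT, multiplexed after the FXR-bla FRET reading. HEK 293T FXR-UAS-bla cells received compound 5 h post-plating and were incubated 16 h at 37 C.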

[18] = target: Bile acid receptor (Homo sapiens) (UniProt Q96RI1); assay: qHTS assay to identify small molecule agonists of the farnesoid-X-receptor (FXR) signaling pathway (AID 743220; active means well fitted activation curve with a large enough effect in the signal ratio in the repeat runs, not every such curve was filed as active; the % refers to the signal ratio)
Sequence of Bile acid receptor (Homo sapiens) (Q96RI1 whole entry, looked up): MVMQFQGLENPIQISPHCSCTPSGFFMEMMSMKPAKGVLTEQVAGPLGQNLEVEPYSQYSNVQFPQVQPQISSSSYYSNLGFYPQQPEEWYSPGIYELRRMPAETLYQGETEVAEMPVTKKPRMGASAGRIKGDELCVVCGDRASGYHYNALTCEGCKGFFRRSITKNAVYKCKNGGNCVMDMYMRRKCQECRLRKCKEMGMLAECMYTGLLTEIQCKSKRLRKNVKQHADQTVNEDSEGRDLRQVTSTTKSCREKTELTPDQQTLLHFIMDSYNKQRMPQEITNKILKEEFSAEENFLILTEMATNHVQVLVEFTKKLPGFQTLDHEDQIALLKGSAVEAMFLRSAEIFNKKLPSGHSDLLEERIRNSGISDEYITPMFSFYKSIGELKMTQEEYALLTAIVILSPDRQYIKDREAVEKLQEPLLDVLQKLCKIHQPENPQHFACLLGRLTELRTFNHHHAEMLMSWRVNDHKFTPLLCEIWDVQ
In short: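 FXR-UAS-bla HEK 293T cells carrying a UAS-driven beta-lactamase reporter were plated for 5 h at 37C/5% CO2, then exposed to DMSO-dissolved Tox21 10K compounds for 16 h at 37C. A LiveBLAzer B/G FRET substrate was loaded for 2 h at room temperature before fluorescence reading.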

[19] = qHTS assay to identify small molecule agonists of the peroxisome proliferator-activated receptor delta (PPARd) signaling pathway - cell viability counter screen (AID 743211); further: nearly all actives have a fitted effect of over 55% in size
In short: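 PPARd-bla HEK293H cells (UAS-beta-lactamase reporter) were treated with compounds for 17 h at 37 C. Viability was then read in the same wells by CellTiter-Glo luminescence after 30 min at room temperature.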

Measured: Potency

CCCCN(CCO)CCO
not listed: [15] | [16] | [17] | [18] | [19]
inactive: all other assays above

Nc1nc(F)nc2c1ncn2[C@@H]1O[C@H](CO)[C@@H](O)[C@@H]1O
not listed: [3] | [4] | [18] | [19]
inactive: all other assays above

CC1CCN(CCCC(=O)c2ccc(F)cc2)CC1
not listed: [3] | [4] | [5] | [6] | [15] | [16] | [19]
inactive: all other assays above

CC(C)CCCC(C)NCCC(C)C (stereo not given)
not listed: [15] | [17] | [18] | [19]
inactive: all other assays above

C=C(C)C(=O)NCCCN(C)C
not listed: [13] | [16] | [18]
inactive: all other assays above

CC12CCC(CC1=O)C2(C)C (stereo not given)
not listed: [17] | [18] | [19]
inactive: all other assays above

NC(=O)c1ncn([C@@H]2O[C@H](CO)[C@@H](O)[C@H]2O)c1N
not listed: [2] | [3] | [15] | [16] | [18] | [19]
inactive: all other assays above

c1ccc2cnncc2c1
not listed: [3] | [4] | [6] | [11] | [18] | [19]
inactive: all other assays above

CC(C)(C)OC(=O)N1C[C@@H](F)C[C@H]1C(=O)O
not listed: [11] | [18] | [19]
inactive: all other assays above
